In PubChem BioAssay (NCI) one finds growth data, which are given here for 15 molecules.

Holding throughout (experiment): NCI-60 one-dose screen, 48 h (100 = growth as untreated, 0 = no growth, -100 = all killed)
Conditions in all cases: 10 µM unless noted

The subject of assay [1] is NCI-H23 lung.
Assay [2] has as its system NCI-H226 lung.
The subject of assay [3] is NCI-H322M lung.
Assay [4] has as its system HOP-62 NSCLC.
Assay [5] has as its system NCI-H460 lung.
In assay [6] the test system is HOP-92 NSCLC.
For assay [7], the system named is NCI-H522 lung.
Assay [8] relates to A549/ATCC NSCLC.
Assay [9] deals with 786-0 renal.

Compounds without any hit were thinned out: in the full panel of roughly 83,000, 20% have a hit.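 Growth was measured after 48 h exposure to one concentration of compound in 96-well plates. Values under 10 count as active.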 Values without a mark were called inactive. The source made the active and inactive calls.

On to `COc1cc(/C=C/C(=O)c2cccc(-n3cc(-c4ccccc4)[nH]c3=O)c2)cc(OC)c1OC`, for which the growth in [1] was -27.4% (active); in [2], 24.9%; in [3] it was 33%; in assay [4] it was 7.01% (active); in assay [5], -68.5% (active); in assay [6], 24.3%. Also, the growth in [7] was -64.5% (active); in assay [8], 27.1%; in assay [9], -63.4% (active).

Consider `Cc1cc(NS(=O)(=O)c2ccccc2)c(OS(=O)(=O)c2ccccc2)cc1C`, for which the growth in assay [1] was 98.6%; in [2] it was 101%; in [3] it was 110%; in assay [4] it was 105%; in [5] it was 106%; in assay [6], 88.1%. In addition, the growth in assay [7] is 97.4%; in assay [8], 104%; in assay [9], 112%.

For the molecule `N#Cc1cnn2c(-c3ccc(Cl)cc3)nc(NCCc3ccccc3)nc12`, the growth is 85.2% in assay [1]; 105% in assay [2]; 83.5% in [3]; 84.9% in assay [4]; 99% in [5]; 92.6% in assay [6]. Further, the growth in [7] was 74.4%; in [8], 93.3%; in assay [9], 92.5%.

For `CCNCCNc1cc(C2CCCC2)c(C#N)c2nc3ccccc3n12`, the growth is 69.6% in [1]; 46.1% in [2]; 23.7% in [3]; 33.9% in assay [4]; 2.84% (active) in assay [5]; 52.3% in [6]. The growth is 6.72% (active) in [7], 7.98% (active) in assay [8] and 20% in [9].

Turning to `O=C(/C=C/C12c3ccccc3C(c3ccccc31)C1C(=O)N(c3ccc(Cl)cc3)C(=O)C12)c1ccccn1` (stereo not given), the growth in assay [1] is -22.6% (active); in assay [2], -49.3% (active); in [3], 11.3%; in [4] it was 5.06% (active); in assay [5], -32.3% (active); in assay [6], -53.7% (active). For the same molecule, the growth in [7] is -6.34% (active); in assay [8], 5.63% (active); in [9], -60.7% (active).

With `O=C1CCC(N2C(=O)c3cccc(NCCCC4CCN(CCNC(=O)c5cc6c(o5)C(=O)c5ccccc5C6=O)CC4)c3C2=O)C(=O)N1` (stereo not given), the growth in assay [1] was -59.6% (active); in assay [2], -69.2% (active); in [3] it was -98.8% (active); in assay [4] it was -52.9% (active); in assay [5], -71.1% (active); in [6], 49%. For the same molecule, the values for the growth in assay [7], in [8] and in [9] were -51.7% (active), -41.9% (active) and -26.2% (active), respectively.

Turning to `Cc1cc(Cc2cc(C)cc(C(C)(C)C)c2O)c(O)c(C(C)(C)C)c1`, the growth in assay [1] was 23.3%; in assay [2] it was 58.3%; in [3], 75.7%; in [4], 68.3%; in assay [5], 8.85% (active); in assay [6], 18.5%. The growth in assay [7] was 29.9%; in [8], 27.3%; in [9] it was 57%.

In the case of `O=C1CSC(c2ccccc2)N1c1ccccc1` (stereo not given), the growth in assay [1] is 99.7%; in [2], 96.2%; in assay [3], 90.4%; in assay [4] it was 116%; in assay [5], 103%; in [6] it was 82.4%. Moreover, the figures for the growth in assay [7], in assay [8] and in assay [9] were 104%, 103% and 105%, respectively.

For the molecule `CN(C)c1ccc(/C=C/c2c(F)cccc2F)cc1`, the growth in [1] was 83.9%; in assay [2], 94.1%; in [3] it was 92.7%; in assay [4] it was 74.4%; in [5], 107%; in assay [6] it was 81%. Besides, the growth in [7] is 76.4%; in assay [8], 82.6%; in assay [9], 105%.

Take `O=C1NN(C(=O)c2ccc(O)cc2)C(c2ccccc2)=N/C1=C\c1cn(-c2ccccc2)nc1-c1ccccc1`: the growth in [1] was 98.3%; in assay [2] it was 103%; in assay [3], 97%; in assay [4], 92%; in [5], 100%; in [6], 94.9%. The values for the growth in [7], in [8] and in assay [9] were 85%, 99.7% and 94%, respectively.

Regarding `CCN(CC)CCOC(=O)Nc1ccccc1Cl`, the growth in [1] was 105%; in assay [2] it was 88.1%; in assay [3] it was 92.7%; in assay [4], 102%; in assay [5] it was 104%; in assay [6], 82%. For the same molecule, the growth was 68.9% in [7], 98.7% in assay [8] and 92.1% in assay [9].

Regarding `Cc1cc(-c2ccc(N(C)C)cc2)c2sc(=O)[nH]c2n1`, the growth in [1] is 82.6%; in [2] it was 64.6%; in [3] it was 78.1%; in [4], 70.2%; in [5], 65.2%; in assay [6], 85.5%. Also, the growth was 56.5% in assay [7], 66% in assay [8] and 77.2% in [9].

On to `O=C(CCl)N1c2cccc3cccc(c23)N(C(=O)CCl)C1c1cn(-c2ccccc2)nc1-c1cccc([N+](=O)[O-])c1`, for which the growth in assay [1] is 90.1%; in [2], 98.8%; in assay [3] it was 104%; in assay [4] it was 94.5%; in [5], 103%; in assay [6] it was 117%. In addition, the growth in assay [7] was 77.1%; in [8], 107%; in [9] it was 95.5%.

For `Clc1ccc2c(NCCCN3CCN(c4nc(-n5ccnc5)nc5ccccc45)CC3)ccnc2c1`, the growth in [1] is 104%; in assay [2], 113%; in assay [3] it was 87.1%; in assay [4], 84.7%; in assay [5], 89.3%; in assay [6] it was 58.7%. The results for the growth in assay [7], in assay [8] and in assay [9] were 75.7%, 96.9% and 78.8%, respectively.

Consider `COc1ccc(-c2cc(-c3cc(OC)ccc3OC)[nH]c(=O)c2C#N)cc1`, for which the growth was 64.3% in assay [1]; 69.5% in [2]; 91.7% in [3]; 48.1% in [4]; 32.4% in assay [5]; 55.3% in assay [6]. For the same molecule, the growth was 16.7% in assay [7], 46.3% in assay [8] and 63.5% in assay [9].
